PubChem BioAssay (Tox21)
Values joined by “and” are separate entries in the source; they are usually repeats but may differ in a detail not shown here. Equal entries are not always repeated. Results filed as inconclusive are left out. Entries that show only a call come without a potency. Some compounds were tested as several samples or in several runs, with calls that do not always agree. Active and inactive are the calls of the source. Unless noted, calls follow the shape of the dose curve; as a rule, active = well fitted curve in the direction sought with a large enough effect in the repeat runs; inconclusive = weak or mixed curves; inactive = no such curve, though single readings can be large; an effect the other way counts as inactive or inconclusive.

Experiments:
[1] = qHTS assay to identify small molecule agonists of the hypoxia (HIF-1) signaling pathway - cell viability counter screen (AID 1224844; calls by dose curve; also: nearly all actives have a fitted effect of over 50% in size)
In short: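 CellTiter-Glo luminescence read-out, 30 min RT, taken in the same wells as the beta-lactamase HRE reporter assay; HRE-bla ME-180 cells, 0.5% dialyzed FBS, 17 hr compound treatment at 37C, 5% CO2.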

[2] = qHTS assay to identify small molecule agonists of H2AX (AID 1224845; active = well fitted activation curve with a large enough effect in the signal ratio in the repeat runs, not every such curve was filed as active; the % refers to the signal ratio)
In short: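 Phospho-H2AX Ser139 measured by HTRF (ex 320 nm; em 665 and 620 nm) after 24 hr antibody incubation. Compounds, 15 concentrations, 0.76% DMSO, were applied to CHO-K1 cells for 3hr at 37C before lysis.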

[3] = qHTS assay to identify small molecule agonists of the hypoxia (HIF-1) signaling pathway (AID 1224846; active = well fitted activation curve with a large enough effect in the signal ratio in the repeat runs, not every such curve was filed as active; the % refers to the signal ratio)
In short: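 Beta-lactamase FRET read-out (CCF4-AM substrate) from ME-180 cells carrying an HRE-driven bla reporter, after 17 hrs compound exposure at 37C/5% CO2. Cells were seeded at 2,000 per well in 0.5% dialyzed FBS medium and preincubated 5 hrs.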

[4] = qHTS assay to identify small molecule antagonists of the estrogen related receptor (ERR) signaling pathway from Tox21 library (AID 1224848); also: nearly all actives have a fitted effect of over 50% in size
In short: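 ERR cell line, 2,000 cells/well. 6 h settle, then compound (DMSO) added; 18 h at 37 C; ONE-Glo luminescence after 30 min RT.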

[5] = qHTS assay to identify small molecule agonists of the estrogen related receptor (ERR) signaling pathway from Tox21 library (AID 1224849; calls by dose curve; also: nearly all actives have a fitted effect of over 15% in size); conditions: ERR reporter cell line, ONE-Glo luciferase, 18 h; at 92.4 µM (top of the series)
In short: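 Luminescence readout (ONE-Glo, 30 min RT) after 18 h compound exposure at 37 C of NTP-supplied ERR reporter cells; cells were plated 6 h before compound addition by pin tool.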

[6] = qHTS RealTime-Glo MT Cell Viability Assay in HepG2 cells - 24 hour (AID 1224867); also: nearly all actives have a fitted effect of over 50% in size
In short: (§1)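 HepG2 cells (600/well) were dispensed with RealTime-Glo reagents, incubated 5 h at 37 °C, then treated with compounds in DMSO for up to 40 h. Nonlytic NanoLuc luminescence reflecting viable cells was read at each stated time point.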

[7] = qHTS RealTime-Glo MT Cell Viability Assay in HEK293 cells - 32 hour (AID 1224868); also: top concentration of the series differs between compounds; nearly all actives have a fitted effect of over 50% in size
In short: (§2)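 HEK293 cells seeded with NanoLuc/prosubstrate reagent, rested 5 h at 37 C, then dosed and kept at 37 C up to 40 h. Nonlytic real-time luminescence from viable cells read at 0, 8, 16, 24, 32 and 40 h.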

[8] = A CellTox Green Cytotoxicity Assay to monitor cytotoxicity in HEK293 cells - 0 hour (AID 1224869); also: nearly all actives have a fitted effect of over 50% in size
In short: (§3)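 Read-out: fluorescence of a cell-impermeant cyanine dye staining DNA of dead cells, proportional to cytotoxicity. HEK293, 600 cells/well with reagent, compound (23 nL DMSO) added after 5 h; reads at 0, 8, 16, 24, 32, 40 h.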

[9] = qHTS RealTime-Glo MT Cell Viability Assay in HepG2 cells - 40 hour (AID 1224870); also: nearly all actives have a fitted effect of over 50% in size
In short: (§4)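 Real-time viability: cells seeded at 600 per well together with NanoLuc and cell-permeant prosubstrate, compounds added after 5 h incubation. Luminescence tracked at 0, 8, 16, 24, 32 and 40 h of exposure.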

[10] = qHTS RealTime-Glo MT Cell Viability Assay in HepG2 cells - 8 hour (AID 1224873); also: nearly all actives have a fitted effect of over 55% in size
In short: as §4

[11] = qHTS RealTime-Glo MT Cell Viability Assay in HEK293 cells - 40 hour (AID 1224874); conditions: RealTime-Glo luminescence; max response: stronger effect = lower value; also: nearly all actives have a fitted effect of over 50% in size
In short: (§5)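 Luminescence readout at each listed time point; HEK293, 600 cells/well, RealTime-Glo MT reagent added with cells; compounds pinned (23 nL in DMSO) after 5 h at 37 C; continuous culture at 37 C.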

[12] = A CellTox Green Cytotoxicity Assay to monitor cytotoxicity in HEK293 cells - 24 hour (AID 1224875); also: nearly all actives have a fitted effect of over 45% in size
In short: as §3

[13] = A CellTox Green Cytotoxicity Assay to monitor cytotoxicity in HepG2 cells - 16 hour (AID 1224876); also: nearly all actives have a fitted effect of over 45% in size; also: potency is read from the fitted curve at half-maximal effect
In short: (§6)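 HepG2, 600 cells/well premixed w/ CellTox Green; 5 h settle, 37 C/5% CO2; pintool cpd add (DMSO); 37 C, 40 h; fluorescence read at 0, 8, 16, 24, 32, 40 h.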

[14] = qHTS RealTime-Glo MT Cell Viability Assay in HepG2 cells - 32 hour (AID 1224877); also: nearly all actives have a fitted effect of over 55% in size
In short: as §1

[15] = A CellTox Green Cytotoxicity Assay to monitor cytotoxicity in HepG2 cells - 24 hour (AID 1224878); also: nearly all actives have a fitted effect of over 45% in size; also: potency is read from the fitted curve at half-maximal effect
In short: as §6

[16] = A CellTox Green Cytotoxicity Assay to monitor cytotoxicity in HepG2 cells - 40 hour (AID 1224879); also: nearly all actives have a fitted effect of over 40% in size; also: potency is read from the fitted curve at half-maximal effect
In short: as §6

[17] = qHTS RealTime-Glo MT Cell Viability Assay in HEK293 cells - 0 hour (AID 1224880); also: top concentration of the series differs between compounds; nearly all actives have a fitted effect of over 45% in size
In short: as §5

[18] = A CellTox Green Cytotoxicity Assay to monitor cytotoxicity in HEK293 cells - 40 hour (AID 1224871); also: nearly all actives have a fitted effect of over 45% in size
In short: as §3

[19] = qHTS RealTime-Glo MT Cell Viability Assay in HEK293 cells - 16 hour (AID 1224872)
In short: as §2

Structure (SMILES) | Potency [1] | Potency [2] | outcome [3] | Potency [4] | activity change, positive = activation [5] | Potency [6] | Potency [7] | Potency [8] | Potency [9] | Potency [10] | max response [11] | Potency [12] | Potency [13] | Potency [14] | Potency [15] | Potency [16] | Potency [17] | Potency [18] | Potency [19]
Cc1cc(Cl)ccc1N=CN(C)C | inactive | inactive | inactive | inactive | -6.81% (inactive) and 2.85% (inactive) | inactive | inactive | inactive | inactive | inactive | 2.7% (inactive) and 1.16% (inactive) | inactive | inactive | inactive | inactive | inactive | inactive | – | –
CNC(=O)Oc1cccc2c1OC(C)(C)C2 | inactive | inactive | inactive | inactive | 3.12% (inactive) and 1.27% (inactive) | inactive | inactive | inactive | inactive | inactive | – | inactive | inactive | inactive | inactive | inactive | inactive | – | –
CCNCC | inactive | inactive | inactive | inactive | 1.09% (inactive) and 1.12% (inactive) | inactive | inactive | inactive | inactive | inactive | -0.119% (inactive) and -1.58% (inactive) | inactive | inactive | inactive | inactive | inactive | inactive | inactive | inactive
O=P(OCCCl)(OCCCl)OCCCl | inactive | inactive | inactive | inactive | – | inactive | inactive | inactive | inactive | inactive | -9.18% (inactive) and -11.6% (inactive) | inactive | inactive | inactive | inactive | inactive | inactive | inactive | –
S=c1[nH]c2ccccc2[nH]1 | inactive | inactive | inactive | inactive | -4.19% (inactive) and 0.256% (inactive) | inactive | inactive | inactive | inactive | inactive | 4.47% (inactive) and 4.64% (inactive) | inactive | inactive and 21.9 µM (active) | inactive | inactive and 21.9 µM (active) | inactive and 21.9 µM (active) | inactive | – | inactive
CN(C)P(=O)(N(C)C)N(C)C | inactive | inactive | inactive | inactive | – | inactive | inactive | inactive | inactive | inactive | 3.42% (inactive) and 6.93% (inactive) | inactive | inactive | inactive | inactive | inactive | inactive | inactive | –
